According to PubChem BioAssay (NCI):
The panel holds about 83,000 compounds, 20% with a hit somewhere; the sample as a whole holds those more often.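 A percent growth of 40 corresponds to 60% growth inhibition; 0 means no net growth; -100 means all cells died. Active threshold: below 10.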 The source made the active and inactive calls.

Assays:
Test in all cases: NCI-60 one-dose screen, 48 h (100 = growth as untreated, 0 = no growth, -100 = all killed)
[1] = system: HCT-15 colon
[2] = system: HT29 colon
[3] = system: SNB-75 CNS
[4] = system: SNB-19 CNS
[5] = system: U251 CNS
[6] = system: PC-3 prostate
[7] = system: SK-MEL-5 melanoma
[8] = system: UACC-62 melanoma
[9] = system: LOX IMVI melanoma
[10] = system: SK-MEL-28 melanoma
[11] = system: SK-MEL-2 melanoma
[12] = system: EKVX NSCLC
[13] = system: SN12C renal
[14] = system: UO-31 renal
[15] = system: TK-10 renal; conditions: 10 µM unless noted
[16] = system: ACHN renal
[17] = system: CAKI-1 renal
[18] = system: A498 renal
[19] = system: CCRF-CEM leukemia
[20] = system: MOLT-4 leukemia; conditions: 10 µM unless noted

Measured: growth

CN(C)c1nc(NCCNS(=O)(=O)c2ccc(C(=O)/C=C/c3ccc(C(F)(F)F)cc3)cc2)nc(N2CCOCC2)n1
active: [1]; 10 µM unless noted -78.2% | [2]; 10 µM unless noted -73% | [5]; 10 µM unless noted -85.5% | [6]; 10 µM unless noted -60.1% | [7]; 10 µM unless noted -42.8% | [9]; 10 µM unless noted -99.2% | [10]; 10 µM unless noted -9.43% | [14]; 10 µM unless noted -61.9% | [16]; 10 µM unless noted -33.2% | [17]; 10 µM unless noted -32.7% | [19]; 10 µM unless noted -29% | [20] -19.1%
inactive: [3]; 10 µM unless noted 59.5% | [4]; 10 µM unless noted 57.8% | [8]; 10 µM unless noted 48.2% | [11]; 10 µM unless noted 74.8% | [12]; 10 µM unless noted 37.1% | [13]; 10 µM unless noted 39.9% | [15] 70.4% | [18]; 10 µM unless noted 72.5%

CC/C(=C(\c1ccc(O)cc1)c1ccc(OCCNC)cc1)c1ccccc1
inactive: [1]; 1 µM 107% | [1]; 10 µM 69.8% | [2]; 1 µM 98.7% | [2]; 10 µM 55.6% | [3]; 1 µM 110% | [3]; 10 µM 62.7% | [4]; 1 µM 94.6% | [4]; 10 µM 98.6% | [5]; 1 µM 98.6% | [5]; 10 µM 57.4% | [6]; 1 µM 101% | [6]; 10 µM 83% | [7]; 1 µM 97.1% | [7]; 10 µM 89.2% | [8]; 1 µM 91.6% | [8]; 10 µM 101% | [9]; 1 µM 86.9% | [9]; 10 µM 83.1% | [10]; 1 µM 98.5% | [10]; 10 µM 93.3% | [11]; 1 µM 95.1% | [11]; 10 µM 98.7% | [12]; 1 µM 98.9% | [12]; 10 µM 96.4% | [13]; 1 µM 101% | [13]; 10 µM 73.8% | [14]; 1 µM 90.2% | [14]; 10 µM 62.7% | [16]; 1 µM 98.4% | [16]; 10 µM 90.4% | [17]; 1 µM 98.9% | [17]; 10 µM 85.3% | [18]; 1 µM 104% | [18]; 10 µM 91.2% | [19]; 1 µM 89.9% | [19]; 10 µM 92.6%

Cc1cc(C(NC(=O)CCCCCNc2cccc3c2C(=O)N(C2CCC(=O)CC2=O)C3=O)c2cccc(N(C)C)c2)c(O)c2ncccc12 (stereo unspecified)
active: [1]; 10 µM unless noted 8.01% | [6]; 10 µM unless noted 7.35% | [7]; 10 µM unless noted -70.1% | [8]; 10 µM unless noted -6.03% | [9]; 10 µM unless noted 0.535% | [11]; 10 µM unless noted -1.61% | [12]; 10 µM unless noted 7.79% | [14]; 10 µM unless noted 8.84% | [19]; 10 µM unless noted -19.4% | [20] -0.125%
inactive: [2]; 10 µM unless noted 28.6% | [3]; 10 µM unless noted 32.9% | [4]; 10 µM unless noted 10.1% | [5]; 10 µM unless noted 17.6% | [10]; 10 µM unless noted 10.7% | [13]; 10 µM unless noted 10.2% | [15] 42.4% | [16]; 10 µM unless noted 14.7% | [17]; 10 µM unless noted 19.4% | [18]; 10 µM unless noted 26.9%

Cc1nn(-c2ccccc2)c2nc(C)n(CC(=O)N/N=C/c3ccccc3O)c(=O)c12
inactive: [1]; 10 µM unless noted 26.7% | [2]; 10 µM unless noted 41.2% | [3]; 10 µM unless noted 76.1% | [4]; 10 µM unless noted 36.5% | [5]; 10 µM unless noted 28.7% | [6]; 10 µM unless noted 46.8% | [10]; 10 µM unless noted 37.9% | [11]; 10 µM unless noted 38.1% | [12]; 10 µM unless noted 13% | [13]; 10 µM unless noted 30% | [14]; 10 µM unless noted 13.2% | [15] 32.8% | [16]; 10 µM unless noted 14.6% | [17]; 10 µM unless noted 22.6% | [18]; 10 µM unless noted 97% | [19]; 10 µM unless noted 25.7% | [20] 22.8%
active: [7]; 10 µM unless noted -2.79% | [8]; 10 µM unless noted 3.15% | [9]; 10 µM unless noted 4.1%

COc1cc2cc(C(=O)N3C[C@@H](CCl)c4c3cc(OC(=O)N(CCC(=O)N3CCN(C)CC3)[C@H]3CCSSC3)c3ccccc43)[nH]c2c(OC)c1OC
inactive: [17]; 10 µM unless noted 13.7% | [19]; 10 µM unless noted 32%
active: [1]; 10 µM unless noted -52.1% | [2]; 10 µM unless noted -49.4% | [3]; 10 µM unless noted -68.7% | [4]; 10 µM unless noted -7.02% | [5]; 10 µM unless noted -68% | [6]; 10 µM unless noted -4.51% | [7]; 10 µM unless noted -86.3% | [8]; 10 µM unless noted -91.8% | [9]; 10 µM unless noted -99.5% | [10]; 10 µM unless noted -94.1% | [11]; 10 µM unless noted -85% | [12]; 10 µM unless noted -67.7% | [13]; 10 µM unless noted -10.3% | [14]; 10 µM unless noted -26.9% | [15] 8.66% | [16]; 10 µM unless noted -6.81% | [18]; 10 µM unless noted -19.6% | [20] -9.57%

O=C(N/N=C/c1ccc(Cl)cc1)c1ccc(OCc2nc3ccc(Cl)cc3[nH]2)cc1
active: [1]; 10 µM unless noted -47.1% | [2]; 10 µM unless noted -55.7% | [5]; 10 µM unless noted -88.5% | [6]; 10 µM unless noted -10.1% | [9]; 10 µM unless noted -81%
inactive: [3]; 10 µM unless noted 53.9% | [4]; 10 µM unless noted 35% | [7]; 10 µM unless noted 52.2% | [8]; 10 µM unless noted 47.5% | [10]; 10 µM unless noted 41% | [11]; 10 µM unless noted 47.7% | [12]; 10 µM unless noted 32.1% | [13]; 10 µM unless noted 30.4% | [14]; 10 µM unless noted 11.1% | [15] 12.4% | [16]; 10 µM unless noted 28.6% | [17]; 10 µM unless noted 73.6% | [18]; 10 µM unless noted 129% | [19]; 10 µM unless noted 66.7% | [20] 15%

Cn1cc(-c2cc(N)n3nc(-c4c[nH]c5ccccc45)cc3n2)c2cc(Cl)ccc21
active: [1]; 10 µM unless noted -77.3% | [2]; 10 µM unless noted -51.4% | [3]; 10 µM unless noted -14.7% | [4]; 10 µM unless noted -91.1% | [5]; 10 µM unless noted -94.7% | [6]; 10 µM unless noted -27.2% | [7]; 10 µM unless noted -97.6% | [8]; 10 µM unless noted -76.9% | [9]; 10 µM unless noted -82.5% | [10]; 10 µM unless noted -90.2% | [11]; 10 µM unless noted -64.6% | [12]; 10 µM unless noted -77% | [13]; 10 µM unless noted -81.2% | [14]; 10 µM unless noted -80.1% | [15] -90.2% | [16]; 10 µM unless noted -75.6% | [17]; 10 µM unless noted -63.6% | [18]; 10 µM unless noted -59.1% | [19]; 10 µM unless noted -16.2% | [20] 6.43%
